Data on 40 compounds can be found in PubChem BioAssay (Tox21).

Values without a mark were called inactive. Entries that show only a call come without a potency. Activity calls are given as the source filed them. Calls follow the shape of the dose curve; as a rule, active = well fitted inhibition curve with a large enough effect in the repeat runs (not every such curve was filed as active); inconclusive = weak or mixed curves; inactive = flat fitted curve, though single readings scatter.
Potency is read from the fitted curve at half-maximal effect.

The target of this assay is Thyrotropin-releasing hormone receptor (Homo sapiens) (UniProt P34981). Put plainly: qHTS assay to identify small molecule antagonists of the thyrotropin-releasing hormone receptor (TRHR) signaling pathway (AID 1346877). The note with it: TRHR-HEK293, TRH-induced calcium fluorescence, antagonist mode; series mostly up to 51.3 µM. An excerpt: National Center for Advancing Translational Sciences [NCATS]
Thyrotropin-releasing hormone receptor (Homo sapiens), sequence (P34981 whole entry, looked up): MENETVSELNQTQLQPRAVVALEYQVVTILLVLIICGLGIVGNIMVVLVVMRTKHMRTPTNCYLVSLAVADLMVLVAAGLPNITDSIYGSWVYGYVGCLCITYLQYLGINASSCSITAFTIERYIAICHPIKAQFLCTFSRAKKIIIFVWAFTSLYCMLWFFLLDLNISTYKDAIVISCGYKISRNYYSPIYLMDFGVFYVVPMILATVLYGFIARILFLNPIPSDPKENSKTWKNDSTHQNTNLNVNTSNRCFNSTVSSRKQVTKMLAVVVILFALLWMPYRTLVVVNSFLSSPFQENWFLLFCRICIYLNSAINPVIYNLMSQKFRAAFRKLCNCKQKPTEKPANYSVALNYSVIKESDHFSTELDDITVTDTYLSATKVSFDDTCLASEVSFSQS
NIH Chemical Genomics Center [NCGC]
U.S. Environmental Protection Agency [EPA]
National Institutes of Environmental Health Sciences [NIEHS]
National Toxicology Program [NTP]
U.S. Food and Drug Administration [FDA]
Thyrotropin-releasing hormone (TRH) receptor (TRHR) is a G-protein-coupled receptor which binds the tripeptide thyrotropin releasing hormone. TRHR is found in the brain and, when bound by TRH, acts (through phospholipase C) to increase intracellular inositol trisphosphate. It plays a crucial role in the anterior pituitary where it controls the synthesis and secretion of thyroid stimulating hormone and prolactin. The TRHR-Hek293 assay is a cell-based assay, and it has the potential to screen G protein-coupled receptors. A compound/drug can either activate (agonist) or suppress (antagonist) GPCRs that can be monitored by levels of intracellular calcium. In this assay, the Tox21 10K compound library was screened to identify potential TRHR antagonists.
Tox21 Assay Protocol Summary:
The TRHR-Hek293 cells were dispensed at 1500cells/4uL/well in 1536-well black-clear bottom plates using a Multidrop dispenser. After the assay plates were incubated at a 37 C/5% CO2 incubator for 18 hours, 4 uL of Dye-Loading Solution was added to each well. The plates were incubated at 37 C for 2 hours. For agonist mode, 23 nL of compounds dissolved in DMSO, positive controls or DMSO only was transferred to the assay plate by a pin tool. The fluorescence intensity in the plates was measured using FDSS 7000EX kinetic plate reader for 3 min at 1 sec intervals. For antagonist mode, 23 nL of compounds dissolved in DMSO, positive controls or DMSO only was transferred to the assay plate by a pin tool. After 5 min incubation at room temperature, 1 uL of TRH was added on the top of the cell/compound mixtures to achieve a final agonist concentration of 1 nM. The fluorescence intensity in the plates was measured using FDSS 7000EX kinetic plate reader for 3 min at 1 sec intervals. Each test compound was measured at 15 concentrations and in triplicates.
For orientation: Quantitative high-throughput screening tests each substance at several concentrations.
Regarding `CCSCC`, the Potency entry was “inactive”.

With `CCn1c2ccccc2c2ccccc21`, the Potency entry is “inactive”.

Take `Cc1cc(F)ccc1-c1cc(N2CC[C@@H](O)[C@H]2CO)ncc1N(C)C(=O)C(C)(C)c1cc(C(F)(F)F)cc(C(F)(F)F)c1`: the Potency result was “inactive”. As for `CCc1cccc(CC)c1`, the Potency entry was “inactive”.

Regarding `COc1cccc(-c2ccc(/C=C\CN3CCCCCC3)cc2Cl)c1`, the Potency result is “inactive”. Still for that read-out and setting: as for `O=C(c1ccccc1)c1ccc(Cl)cc1`, the entry is “inactive”. Take `CCCCCCCCCCCCS(=O)(=O)Cl`: the activity, negative = inhibition was -4.31% [at 10.5 µM]. Turning to `O=C1CCC(=O)N1`, the Potency result was “inactive”. The same measure, in the same setting: with `O=C(Nc1ccccc1)c1cc(Cl)ccc1O` the entry was “inactive”; with `CCN(CC)c1ccc2c(c1)Oc1cc(N(CC)CC)ccc1C21OC(=O)c2ccccc21`, “inactive”.

For the compound `ClC(c1ccccc1)(c1ccccc1)c1ccccc1`, the Potency entry was “inactive”.

For `C[C@H]1O[C@@H](O[C@H]2CC[C@@]3(C)[C@H](CC[C@@H]4[C@@H]3C[C@@H](O)[C@]3(C)[C@@H](C5=CC(=O)OC5)CC[C@]43O)C2)C[C@H](O)[C@@H]1O[C@H]1C[C@H](O)[C@H](O[C@H]2C[C@H](O)[C@H](O[C@@H]3O[C@H](CO)[C@@H](O)[C@H](O)[C@H]3O)[C@@H](C)O2)[C@@H](C)O1`, the Potency entry is “inactive”. On the same count and under the same terms, with `Cc1ccc2n[nH]nc2c1` the entry was “inactive”; with `CCc1cccc(C)c1N(C(=O)CS(=O)(=O)O)C(C)COC` (stereo not given), “inactive”; with `O=C1OCc2ccccc21`, “inactive”. Turning to `O=C(Nc1ccc([N+](=O)[O-])cc1)Nc1ccc([N+](=O)[O-])cc1` (tested in a mixture with another compound), the Potency entry is “inactive”. For the compound `O=C1OC2(c3ccccc31)c1ccc(O)c(Br)c1Oc1c2ccc(O)c1Br`, the Potency is 1200 nM (active). Still for that read-out and setting: as for `CC1=C(/C=C/C(C)=C/C=C/C(C)=C\C(=O)O)C(C)(C)CCC1`, the entry is “inactive”; as for `CN(C/C=C/c1ccccc1)Cc1cccc2ccccc12`, “inactive”; as for `c1ccc(-c2nc3ccccc3[nH]2)cc1`, “inactive”. In the case of `Oc1ccc(Cl)cc1C1CCCC1`, the Potency entry is “inactive”. On to `NC(=O)C1CO1` (stereo not given), for which the Potency entry was “inactive”. With `CCCC(=O)c1cc(O)c(O)cc1O`, the Potency result is “inactive”. For `Cc1c[nH]c(=O)[nH]c1=O`, the Potency result is “inactive”. Same read-out and setting: with `O=C(NCc1ncc(C(F)(F)F)cc1Cl)c1c(Cl)cccc1Cl` the entry was “inactive”; with `C1=CCCC1`, “inactive”.

For the compound `Clc1nc(C(Cl)(Cl)Cl)c(Cl)c(Cl)c1Cl`, the Potency entry was “inactive”. On to `CCCCCN=C(N)N/N=C/c1c[nH]c2ccc(OC)cc12`, for which the Potency entry was “inactive”. As to `CCOc1ccc([N+](=O)[O-])cc1`, the Potency result was “inactive”.

`CCOc1nc(F)cc2nc(S(=O)(=O)Nc3c(Cl)cccc3C(=O)OC)nn12`: the Potency result was “inactive”.

With `Cc1c(Cl)c(=O)oc2cc(O)ccc12`, the Potency result was “inactive”. As for `COc1cc2ncnc(Nc3cccc(Cl)c3)c2cc1OC`, the activity, negative = inhibition is -3.3% [at 10.5 µM].

On to `C=CC(=O)OCCOC1C2CCC1C1CC=CC12` (stereo not given), for which the activity, negative = inhibition was 0.809% [at 10.5 µM]. In the case of `O=c1cc[nH]cc1`, the Potency entry is “inactive”.

As to `CCOC(=O)[C@H](O)[C@@H](O)C(=O)OCC`, the Potency result was “inactive”. For `CC(=O)[C@]1(O)Cc2c(O)c3c(c(O)c2[C@@H](O[C@H]2C[C@H](N)[C@H](O)[C@H](C)O2)C1)C(=O)c1ccccc1C3=O`, the Potency result was “inactive”.

Consider `NCc1ccco1`, for which the Potency entry is “inactive”. The same measure, in the same setting: as for `S=C1NC=NC2N=CNC12` (stereo not given), the entry is “inactive”; as for `CCC(C)(C)c1ccc(CC(C)CN2C[C@@H](C)O[C@@H](C)C2)cc1` (stereo not given in full), “inactive”. Still for that read-out and setting: with `C=C1C(CCl)(CCl)C2(Cl)C(Cl)C(Cl)C1(Cl)C2(Cl)Cl` (stereo not given) the entry was “inactive”.
